# Measured values: PubChem BioAssay AID651871 (Sanford-Burnham Center for Chemical Genomics, 2012)
# “And” between values parts separate entries of the source, which are not always exact repeats. Equal entries are not always repeated.
# Test system: HL-1
# Assay: protection of cardiomyocytes from stress damage, SAR follow-up, cell-based, panel, H9c2 and HL-1, ATP luminescence, set 2 (AID 651871);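 note: cells exposed to stressor for 2 h before ATP readout; reference of the scale not given here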
# Conditions: H9c2/HL-1 cardiomyocytes, 2-deoxyglucose stress, with 2-deoxyglucose, run 16, at 19.8 µM (top of the series)
compound,measurement,value
COc1ccc2c(c1OC)C(=O)N1c3ccccc3C(=O)N(Cc3cccc(Cl)c3Cl)C21 (stereo unspecified),activity (protection/inhibition),50.9% and 45%
